Screens (PubChem)
Hits are enriched below; roughly 6.5% of the tested compounds scored in any of these assays.
HCMV antiviral: blocks human cytomegalovirus replication; HFF cells, HCMV-luciferase reporter, 72 h; stronger effect = lower value; activity change, negative = inhibition, % at 57.5 µM; hit rate 4.5% among 410,000; in the data active = activity change below about -60%; inconclusive = no clear call, values can overlap the other calls; inactive = above about -39%
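Cell-based, HFFs, 1000 cells/well, 16 h 37C; cpds in DMSO + HCMV-luc, MOI 1 PFU/cell; 72 h 37C; OneGlo luminescence after 5 min RT; norm. to buffer vs Salinomycin 10uM.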
Lassa entry inh: inhibitors of Lassa virus binding or cell entry; Lassa virus pseudotype entry inhibition, cell reporter; hit rate 1.2% among 300,000; Potency, µM (highest dose often 37.9 µM), usual class: inhibitors; calls by dose curve; tested in HEK293 cells; also: nearly all actives have a fitted effect of over 50% in size
Vaccinia Venus: vaccinia inhibition (Venus reporter) | Potency, µM (top dose mostly 36.5 µM), actives largely listed as inhibitors | Vaccinia virus Venus reporter expression, fluorescence | hit rate 0.46% among 330,000; calls by dose curve; tested in A549 cells; also: nearly all actives have a fitted effect of over 30% in size
FMDV inh: foot and mouth disease virus antiviral activity. FMDV antiviral cell-based qHTS. Potency, µM (series often up to 57.9 µM), usual class: inhibitors. hit rate 1.2% among 410,000. AID 1159524; calls by dose curve; tested in HEK293T cells; also: read-out not given here; nearly all actives have a fitted effect of over 45% in size
MARV entry inh: blocks Marburg virus binding to or entry into cells; Marburg virus pseudotyped entry inhibition, cell reporter; Potency, µM (doses to about 37.8 µM), usual class: inhibitors; hit rate 1.8% among 300,000; calls by dose curve; tested in HEK293 cells
Vaccinia mCherry: vaccinia inhibition (mCherry reporter) | Vaccinia virus mCherry reporter infection, fluorescence | hit rate 0.63% among 310,000 | Potency, µM (series often up to 36.5 µM), usual class: inhibitors; calls by dose curve; tested in A549 cells; also: nearly all actives have a fitted effect of over 35% in size
Large screens that a line does not name were inactive.

O=C(c1noc2c1CCCCC2)N1CCN(c2cccc(C(F)(F)F)c2)CC1	HCMV antiviral -77.8 (no result: MARV entry inh)
CCN1CCC(N(Cc2ccc(F)cc2)C(=O)Nc2cc(Cl)ccc2C(=O)OC)CC1	Lassa entry inh inconclusive, FMDV inh inconclusive (no result: MARV entry inh)
O=C(Nc1cccc(Cl)c1)c1ccccc1	none (no result: Lassa entry inh, MARV entry inh)
CCCn1c(=O)c2sccc2n2c(CCCC(=O)N3CCN(c4cccc(Cl)c4)CC3)nnc12	HCMV antiviral inconclusive (no result: MARV entry inh)
C=C(C)CSc1nnc(-c2cccc(S(=O)(=O)N(C)C)c2)n1-c1cc(OC)ccc1OC	HCMV antiviral -70.7, Lassa entry inh inconclusive
Cc1cccc(N2C(=O)NC(=O)/C(=C\C=C\c3ccco3)C2=O)c1	FMDV inh 7.1µM (no result: Lassa entry inh, Vaccinia Venus, MARV entry inh, Vaccinia mCherry)
COc1ccc(Cl)cc1C(=O)NCCc1ccc(S(=O)(=O)NC(=O)NC2CCCCC2)cc1	HCMV antiviral -63, MARV entry inh inconclusive
Cc1nc2c(c(C)c1CCC(=O)Nc1cccc(C(F)(F)F)c1)c(=O)n(C)c(=O)n2C	FMDV inh inconclusive
CCCCC1(Cc2ccc([N+](=O)[O-])cc2)C(=O)N(c2ccccc2)N(c2ccccc2)C1=O	HCMV antiviral -97.7, Lassa entry inh inconclusive, Vaccinia Venus inconclusive, FMDV inh inconclusive, MARV entry inh 7.94µM, Vaccinia mCherry inconclusive
CCCC[n+]1c2ccccc2cc2ccccc21	HCMV antiviral inconclusive, Vaccinia Venus inconclusive, FMDV inh 28µM (no result: Lassa entry inh, MARV entry inh)
C/C(=N\NC(=O)Cc1ccc(Cl)cc1)c1ccc(F)cc1	none (no result: Lassa entry inh, Vaccinia Venus, MARV entry inh, Vaccinia mCherry)
Cn1c(=O)c2c(ncn2Cc2ccc(Cl)c(Cl)c2)n(C)c1=O	HCMV antiviral -70, FMDV inh inconclusive, MARV entry inh inconclusive (no result: Vaccinia Venus, Vaccinia mCherry)
Cn1c(=O)c([N+](=O)[O-])c(Cl)c2ccccc21	HCMV antiviral -71, Lassa entry inh inconclusive, FMDV inh 14µM, MARV entry inh inconclusive
CCCNS(=O)(=O)c1cccc(C(=O)NC2CCCc3ccccc32)c1 (stereo unspecified)	Lassa entry inh 18.3µM (no result: Vaccinia Venus, Vaccinia mCherry)
O=C1/C(=C/c2ccc(Br)cc2)Oc2cc(O)ccc21	MARV entry inh inconclusive
CCc1ccc(Nc2nnc(-n3nc(C)cc3C)c3ccccc23)cc1	Lassa entry inh inconclusive
O=C(c1ccc2c(c1)C(=O)NC2=O)c1ccc2c(c1)C(=O)NC2=O	none (no result: Lassa entry inh, Vaccinia Venus, FMDV inh, MARV entry inh, Vaccinia mCherry)
FC(F)(F)c1cccc(Nc2nc3nonc3nc2Nc2ccc(Cl)cc2)c1	HCMV antiviral -98.0, Lassa entry inh inconclusive, Vaccinia Venus 1.78µM, FMDV inh inconclusive, MARV entry inh inconclusive, Vaccinia mCherry 2µM
O=C(NCCc1ccccc1)c1ccc2c(c1)OCCCO2	HCMV antiviral -93, Lassa entry inh inconclusive, FMDV inh 1.1µM, MARV entry inh inconclusive
COc1ccc(NS(=O)(=O)c2cccc(C(=O)NNC(=O)c3ccccc3O)c2)cc1	HCMV antiviral -94, Lassa entry inh inconclusive, Vaccinia mCherry inconclusive
CO[C@@]12[C@H](COC(N)=O)C3=C(C(=O)C(C)=C(N)C3=O)N1C[C@@H]1N[C@@H]12	Vaccinia Venus inconclusive, Vaccinia mCherry inconclusive (no result: Lassa entry inh, MARV entry inh)
O=c1[nH]nc(-c2ccc([N+](=O)[O-])o2)c(=O)[nH]1	HCMV antiviral -93.2, MARV entry inh inconclusive
COc1cc(C2c3cc4c(cc3OC(Nc3ccc(C(=O)O)cc3)C2C)OCO4)cc(OC)c1OC (stereo unspecified)	HCMV antiviral -60, Lassa entry inh inconclusive, Vaccinia Venus inconclusive, MARV entry inh inconclusive, Vaccinia mCherry inconclusive
Oc1ccccc1C1C=C(c2ccc3c(c2)OCO3)NC(c2ccc(Br)cc2)N1 (stereo unspecified)	none (no result: HCMV antiviral, Lassa entry inh, FMDV inh, MARV entry inh)
C=CCOC(=O)C1=C(C)NC(SCC(=O)Nc2ccc(C)c(Cl)c2)=C(C#N)[C@@H]1c1ccco1	MARV entry inh 10µM (no result: HCMV antiviral, Lassa entry inh, Vaccinia Venus, FMDV inh, Vaccinia mCherry)
CCOC(=O)c1cnc(Nc2nc3ccccc3o2)nc1CSc1nnc(C)s1	Lassa entry inh inconclusive, MARV entry inh inconclusive (no result: Vaccinia Venus, Vaccinia mCherry)
COc1ccc(C(=O)n2nc(-c3ccco3)nc2NCc2cccs2)cc1OC	none
Cc1sc(NC(=O)c2ccco2)c(C(c2cccnc2)N2CCCC2)c1C (stereo unspecified)	HCMV antiviral -62, MARV entry inh inconclusive (no result: Vaccinia Venus, Vaccinia mCherry)
Cc1c(/C(O)=C2/C(=O)C(=O)N(Cc3cccnc3)C2c2ccccn2)cnn1-c1ccccc1 (stereo unspecified)	HCMV antiviral -76, FMDV inh 4µM, MARV entry inh inconclusive
Cc1ccc(C(=O)OCC(=O)NC2CCCC2)cc1C	HCMV antiviral -78, MARV entry inh inconclusive
CC1CCc2cc(F)ccc2N1C(=O)CCl (stereo unspecified)	FMDV inh 14µM, MARV entry inh inconclusive (no result: HCMV antiviral)
COc1ccc2c3c([nH]c2c1)[C@@H](CO)N(C(=O)c1ccccc1)CC31CN(C(=O)CC2CC2)C1	none (no result: Lassa entry inh, Vaccinia Venus, FMDV inh, MARV entry inh, Vaccinia mCherry)
CCC1CN(C(=O)N2CCC(C(=O)NCCc3ccc(OC)cc3OC)CC2)c2ccccc2O1 (stereo unspecified)	FMDV inh inconclusive (no result: Lassa entry inh, Vaccinia Venus, MARV entry inh, Vaccinia mCherry)
